According to the supplement of paper PMC6607015:
Where a name gives a salt, the structure may show the parent alone.

Tests used:
Details in all cases: compound concentration in added solution (µM; 5 µl added to 20 µl cells): 10; 18 h
A431 [1] = assay: LBPA endosome anti-LBPA integrated intensity (sum per cell), Z-score; higher = more LBPA staining
In short: (§1)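 The data are Z-scores, normalised in AcuityXpress, of integrated LBPA or filipin intensity in each cell, either whole-cell or restricted to LBPA endosomes. HeLa MZ or A431 cells, 3,500 per well in 20 µl, were seeded onto 5 µl of 10 µM compound solution in duplicate 384-well plates and incubated 18 h. Fixed cells were stained and imaged, with intensities extracted by MetaXpress segmentation.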

HeLa MZ [2] = assay: as above
In short: as §1

A431 [3] = assay: whole-cell filipin (free cholesterol) integrated intensity, Z-score; higher = more cholesterol staining
In short: as §1

HeLa MZ [4] = assay: as above
In short: as §1

A431 [5] = assay: filipin (cholesterol) integrated intensity within LBPA endosomes, Z-score; higher = more cholesterol in LBPA endosomes
In short: as §1

HeLa MZ [6] = assay: as above
In short: as §1

Compound	LBPA endosome anti-LBPA integrated intensity (z-score) (A431 [1])	LBPA endosome anti-LBPA integrated intensity (z-score) (HeLa MZ [2])	whole-cell filipin (z-score) (A431 [3])	whole-cell filipin (z-score) (HeLa MZ [4])	filipin (z-score) (A431 [5])	filipin (z-score) (HeLa MZ [6])
CC(C)[N+](C)(CCC(C(N)=O)(c1ccccc1)c1ccccc1)C(C)C [Isopropamide iodide]	-0.212	0.0469	0.00888	-0.577	-0.389	-0.451
S=C(NC1CCCCC1)N1CCC(c2cnc[nH]2)CC1 [Thioperamide maleate]	2.17	2.24	-0.0418	0.0454	0.0582	0.431
COc1ccc(Cc2nccc3cc(OC)c(OC)cc23)cc1OC [Papaverine hydrochloride]	-0.662	0.0558	-0.685	-0.814	-0.607	-0.356
C[C@]12C[C@H]3S[C@H]3C[C@@H]1CC[C@@H]1[C@@H]2CC[C@]2(C)[C@@H](O)CC[C@@H]12 [Epitiostanol]	-0.387	0.565	0.372	0.761	-0.364	-0.401
C[N+]1([O-])[C@@H]2C[C@@H](OC(=O)[C@H](CO)c3ccccc3)C[C@H]1[C@@H]1O[C@@H]12 (some centres not stated) [Scopolamin-N-oxide hydrobromide]	-0.692	-1.8	-1.01	-0.711	-0.67	-0.618
CCC(=O)O[C@H]1CC[C@H]2[C@@H]3CCC4=CC(=O)CC[C@]4(C)[C@H]3CC[C@]12C [Testosterone propionate]	-0.618	-0.712	-0.907	-0.813	-0.502	-0.546
CN(C)C(=O)Oc1cc(OC(=O)N(C)C)cc(C(O)CNC(C)(C)C)c1 (configuration not stated) [Bambuterol hydrochloride]	-0.585	-0.352	-0.328	-0.434	-0.64	-0.586
COc1cc2c(cc1OC)C(C)NCC2 (configuration not stated)	-0.47	0.672	-0.808	-0.327	-0.528	-0.121
C=CCC1(CC(C)C)C(=O)NC(=O)NC1=O [Butalbital]	-0.477	-0.493	-0.608	-0.648	-0.55	-0.51
CN1C[C@H](C(=O)N[C@]2(C)O[C@@]3(O)[C@@H]4CCCN4C(=O)[C@H](Cc4ccccc4)N3C2=O)C[C@@H]2c3cccc4[nH]cc(c34)C[C@H]21 [Dihydroergotamine tartrate]	2.74	2.55	1.06	0.225	1.48	1.1
CCn1cc(C(=O)O)c(=O)c2cc3c(cc21)OCO3 [Oxolinic acid]	-0.55	-0.225	-0.848	-0.638	-0.512	-0.645
C[C@@H]1CC[C@H]2[C@@H](C)C(=O)O[C@@H]3O[C@@]4(C)CC[C@@H]1[C@]32OO4 [Artemisinin]	-0.479	0.63	-0.6	0.161	-0.503	-0.315
C1CCc2nnnn2CC1 [Pentylenetetrazole]	-0.641	-1.19	-0.85	-0.876	-0.452	-0.614
COc1ccc(OC)c(C(O)C(C)N)c1 (configuration not stated) [Methoxamine hydrochloride]	-0.442	0.415	-0.614	-0.834	-0.515	-0.513
CN(C)C(=O)Oc1cccc([N+](C)(C)C)c1 [Neostigmine bromide]	-0.478	-0.496	-0.63	-0.608	-0.499	-0.715
C[C@]12CCC(=O)C=C1CC[C@@H]1[C@@H]2C(=O)C[C@]2(C)C(=O)CC[C@@H]12 [Adrenosterone]	0.667	1.59	1.61	2.01	1	0.731
N[C@@H]1C[C@H]1c1ccccc1 [Tranylcypromine hydrochloride]	-0.505	-0.919	-0.309	-0.693	-0.48	-0.53
NCC(CC(=O)O)c1ccc(Cl)cc1 (racemic) [Baclofen (R,S)]	-0.529	-1.07	-1.03	-0.783	-0.513	-0.613
CO[C@]12C[C@@H](COC(=O)c3cncc(Br)c3)CN(C)[C@@H]1Cc1cn(C)c3cccc2c13 [Nicergoline]	3.54	1.32	3.37	-0.0724	3.09	0.446
CN1C(=O)CCS(=O)(=O)C1c1ccc(Cl)cc1 (configuration not stated) [Chlormezanone]	-0.579	-0.715	-0.534	0.0972	-0.511	-0.314
O=P1(N(CCCl)CCCl)NCCCO1 (configuration not stated) [Cyclophosphamide]	-0.0725	1.02	0.399	0.209	-0.311	0.352
CN1[C@@H]2CC[C@H]1C[C@@H](OC(=O)C(CO)c1ccccc1)C2 (some centres not stated) [Atropine sulfate monohydrate]	-0.568	-0.87	-0.533	-0.945	-0.5	-0.345
CCN(C(C)=O)c1cccc(-c2ccnc3c(C#N)cnn23)c1 [Zaleplon]	-0.486	-0.0487	-0.573	-0.909	-0.493	-0.507
COc1ccc(CN2CCNCC2)c(OC)c1OC [Trimetazidine dihydrochloride]	-0.479	0.3	-0.53	-0.184	-0.484	-0.365

Compound	LBPA endosome anti-LBPA integrated intensity (z-score) (A431 [1])	LBPA endosome anti-LBPA integrated intensity (z-score) (HeLa MZ [2])	whole-cell filipin (z-score) (A431 [3])	whole-cell filipin (z-score) (HeLa MZ [4])	filipin (z-score) (A431 [5])	filipin (z-score) (HeLa MZ [6])
CCC1=C[C@H]2CN3CCc4c([nH]c5ccccc45)[C@](C(=O)OC)(C2)[C@H]13 [Catharanthine]	0.776	1.57	1.16	0.581	0.958	0.861
C=CCN1CC[C@]23c4c5ccc(O)c4O[C@H]2C(=O)CC[C@@]3(O)[C@H]1C5 [Naloxone hydrochloride]	-0.497	-0.128	-0.72	-1.07	-0.454	-0.503
CN1CCC2(C)c3cc(O)ccc3N(C)C12 (single isomer, unassigned; (-)) [(-)-Eseroline fumarate salt]	-0.298	0.682	0.444	-0.261	-0.415	-0.33
COc1ccc(C(CN(C)C)C2(O)CCCCC2)cc1 (configuration not stated) [Venlafaxine]	-0.375	0.627	-0.148	-0.294	-0.383	-0.283
C#C[C@]1(O)CC[C@H]2[C@@H]3CCC4=CC(=O)CCC4=C3C=C[C@@]21CC [Gestrinone]	-0.489	-0.347	0.15	0.634	-0.436	-0.437
CC(=O)O[C@H]1C[C@@H]2CC[C@@H]3[C@H](CC[C@@]4(C)[C@H]3C[C@H]([N+]3(C)CCCCC3)[C@@H]4OC(C)=O)[C@@]2(C)C[C@@H]1[N+]1(C)CCCCC1 [Pancuronium bromide]	-0.551	-0.744	0.0171	-0.166	-0.527	-0.532
CC(Cc1ccc(O)cc1)NCC(O)c1cc(O)cc(O)c1 (configuration not stated) [Fenoterol hydrobromide]	-0.386	0.00712	-0.429	-0.631	-0.574	-0.584
CCC1(c2cccc(O)c2)CCCCN(C)C1 (configuration not stated) [Meptazinol hydrochloride]	-0.527	-0.173	0.166	-0.306	-0.402	-0.0124
c1ccc2nc(N3CCNCC3)ccc2c1 [Quipazine dimaleate salt]	-0.64	0.00535	-0.594	-0.241	-0.575	-0.45
C[N+]1(C)CCOC(O)(c2ccc(-c3ccc(C4(O)C[N+](C)(C)CCO4)cc3)cc2)C1 (configuration not stated) [Hemicholinium bromide]	-0.629	-1.27	-0.551	-0.638	-0.55	-0.667
CCC1(c2ccc(N)cc2)CCC(=O)NC1=O (configuration not stated) [Glutethimide, para-amino]	-0.66	-1.41	-1.07	-1	-0.544	-0.691
C[C@]12N[C@H](Cc3ccccc31)c1ccccc12 [Dizocilpine maleate]	-0.337	0.113	-0.302	-0.304	-0.361	-0.275
CNC(C)(C)Cc1ccccc1 [Mephentermine hemisulfate]	-0.473	-0.965	-0.48	-0.125	-0.471	-0.403
O=[N+]([O-])O[C@@H]1CO[C@H]2[C@@H]1OC[C@@H]2O [Isosorbide mononitrate]	-0.416	-0.118	0.0855	-0.408	-0.35	-0.464
C=C1[C@@H]2CC[C@H]3[C@]4(C)C[C@H](O[C@@H]5O[C@H](CO)[C@@H](OS(=O)(=O)O)[C@H](OS(=O)(=O)O)[C@H]5OC(=O)CC(C)C)C[C@@H](C(=O)O)[C@H]4CC[C@]3(C2)[C@@H]1O [Atractyloside potassium salt]	-0.439	-0.0672	-0.293	-0.252	-0.383	-0.47
CN1CCN(C(=O)OC2c3nccnc3C(=O)N2c2ccc(Cl)cn2)CC1 (configuration not stated) [Zopiclone]	-0.313	-0.4	-0.601	-0.164	-0.406	-0.296
CC(CCc1ccccc1)NC(C)C(O)c1ccc(O)cc1 (configuration not stated) [Nylidrin]	0.233	1.33	0.218	-0.109	-0.121	0.184
O=C(CCCN1CCC2(CC1)C(=O)NCN2c1ccccc1)c1ccc(F)cc1 [Spiperone]	1.39	1.71	1.66	1.7	1.87	2.13
COc1cccc(C2(O)CCCCC2CN(C)C)c1 (configuration not stated) [Tramadol hydrochloride]	-0.437	0.543	-0.062	-0.487	-0.403	-0.176
CN1C[C@H](CNC(=O)OCc2ccccc2)C[C@@H]2c3cccc4c3c(cn4C)C[C@H]21 [Metergoline]	3.11	1.47	1.11	1.28	4.03	4.18
CC(C)N(CCC(C(N)=O)(c1ccccc1)c1ccccn1)C(C)C (configuration not stated) [Disopyramide]	-0.423	0.142	-0.822	-0.537	-0.461	-0.294
OC(c1ccccc1)(c1ccccc1)C1CCNCC1 [Azacyclonol]	-0.397	-0.253	-0.445	-0.666	-0.198	0.228
C[C@]12CC[C@H](O)C[C@@H]1CC[C@@H]1[C@@H]2CC[C@]2(C)C(=O)CC[C@@H]12 [Epiandrosterone]	1.56	0.767	2.3	2.67	2.15	1.85
